# Several values for one entry are separate records, joined by “and”; a condition that tells them apart may be missing. Equal values may be shown once. Records with an inconclusive call do not appear. Some structures have more than one record in an assay (separate samples or runs), and their calls can disagree. Values without a mark were called inactive. Activity calls are given as the source filed them. The call rests on the fitted dose curve; in most records, active means well fitted inhibition curve with a large enough effect; inconclusive means small, poorly fitted or top-dose-only effect; inactive means flat fitted curve, though single readings scatter.
# Tests used:
# W2 = assay: qHTS profiling for inhibitors of Plasmodium falciparum proliferation (AID 504749); details: P. falciparum in erythrocytes, SYBR Green DNA, 72 h; series mostly up to 28.7 µM
# Summary of the method: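 Parasite proliferation within erythrocytes, 72 h exposure. Endpoint: SYBR Green I fluorescence after overnight lysis at room temperature. Controls: 0.29 uM artemisinin, DMSO.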
# HACAT [1] = assay: qHTS assay to identify novel small-molecules to repurpose for Merkel cell carcinoma treatment (AID 1296009); details: MCC and control cell lines, CellTiter-Glo viability, 72 h
# Summary of the method: (§1)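 qHTS format: cells treated with library compounds in DMSO across 8 (NPC) or 11 (MIPE) concentrations. Readout after 72 hr at 37 degree celsius was CellTiter-Glo luminescence.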
# HEK293T = assay: as above; details: MCC and control cell lines, CellTiter-Glo viability, 72 h; at 44.8 µM (top of the series) unless noted
# Summary of the method: as §1
# MCC-13 = assay: as above; details: MCC and control cell lines, CellTiter-Glo viability, 72 h; series mostly up to 46 µM
# Summary of the method: as §1
# MCC-26 = assay: as above; details: MCC and control cell lines, CellTiter-Glo viability, 72 h; series mostly up to 46 µM
# Summary of the method: as §1
# CRL-7250 = normal cell line; assay: Cytotoxic Profiling of Annotated Libraries Using Quantitative High-Throughput Screening (AID 1296008); details: Five cell lines viability, CellTiter-Glo ATP luminescence, 48-72 h; max response: stronger effect = lower value; on max response: on the % scale 0 is the no-effect control and ±100 the full control effect
# Summary of the method: (§2)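 Compounds were pin-transferred onto cells and incubated 48 or 72 hr at 37 degree Celsius, 95% humidity. CellTiter-Glo was added, plates sat 10 min at room temperature, then ATP-coupled luminescence was imaged as the viability read-out.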
# HEK293 = assay: as above; details: Five cell lines viability, CellTiter-Glo ATP luminescence, 48-72 h; max response: stronger effect = lower value
# Summary of the method: as §2
# HaCat [2] = assay: as above; details: Five cell lines viability, CellTiter-Glo ATP luminescence, 48-72 h; max response: stronger effect = lower value
# Summary of the method: as §2
# NIH3T3 = assay: as above; details: Five cell lines viability, CellTiter-Glo ATP luminescence, 48-72 h; max response: stronger effect = lower value
# Summary of the method: as §2
# KB-3-1 = assay: as above; details: Five cell lines viability, CellTiter-Glo ATP luminescence, 48-72 h; max response: stronger effect = lower value
# Summary of the method: as §2
# [3] = at 44.8 µM (top of the series) unless noted
# Further: nearly all actives have a fitted effect of over 60% in size.
# Potency means the concentration at half of the fitted maximal effect.
smiles,measurement,setting,value
NNc1nncc2ccccc12,Potency,W2,3.22 µM (active)
same,outcome,HACAT [1]; at 17.4 µM (top of the series),inactive
same,outcome,HACAT [1]; at 44.8 µM (top of the series),inactive
same,outcome,HEK293T,inactive [at 17.4 µM]
same,Potency,MCC-13,inactive
same,Potency,MCC-26,inactive
CCCCCCCCCCCCCCCCCCCCCCO,Potency,W2,inactive
same,outcome,CRL-7250,inactive
same,max response,HEK293,1.6%
same,max response,HaCat [2],4.38%
same,outcome,NIH3T3,inactive
same,Potency,MCC-13,inactive
CCCCC(CC)COC(=O)C(C#N)=C(c1ccccc1)c1ccccc1 (stereo not drawn),Potency,W2,6.75 µM (active)
same,Potency,HEK293,18.8 µM (active)
same,max response,HaCat [2],-0.998%
same,outcome,HaCat [2],inactive
same,outcome,KB-3-1,inactive
same,max response,NIH3T3,-1.9%
same,outcome,NIH3T3,inactive
same,outcome,HACAT [1]; [3],inactive
same,Potency,MCC-13,inactive
same,Potency,MCC-26,inactive
Nc1cc(C(Cl)=C(Cl)Cl)c(S(N)(=O)=O)cc1S(N)(=O)=O,Potency,W2,inactive
same,max response,CRL-7250,-8.91%
same,outcome,HEK293,inactive
same,max response,HaCat [2],2.98% and -14%
same,max response,NIH3T3,4.72% and -5.94%
same,outcome,HEK293T,inactive
same,Potency,MCC-13,inactive
same,Potency,MCC-26,inactive
Cc1cccc(C)c1OCC(=O)N[C@@H](Cc1ccccc1)[C@@H](O)C[C@H](Cc1ccccc1)NC(=O)[C@H](C(C)C)N1CCCNC1=O,Potency,W2,1.69 µM (active)
NC(=NCc1ccccc1)NC(=O)c1nc(Cl)c(N)nc1N,max response,HEK293,-5.25%
same,outcome,HaCat [2],inactive; activator
same,max response,KB-3-1,-6.74%
same,max response,NIH3T3,3.69%
same,outcome,HACAT [1]; [3],inactive; activator
same,Potency,MCC-13,inactive
same,Potency,MCC-26,inactive
Cc1cc(O)c2c(c1)C(=O)c1cc(O)cc(O)c1C2=O,outcome,CRL-7250,inactive
same,max response,HaCat [2],-5.49%
same,max response,KB-3-1,-3.32%
same,max response,NIH3T3,0.664%
same,Potency,MCC-13,inactive
same,Potency,MCC-26,inactive
COc1c(O)cc2c(c1O)[C@@H]1O[C@H](CO)[C@@H](O)[C@H](O)[C@H]1OC2=O,outcome,CRL-7250,inactive
same,outcome,HEK293,inactive
same,max response,HaCat [2],-11.1% and -23.6%
same,max response,NIH3T3,-9.83% and 0.115%
same,outcome,HEK293T,inactive
same,Potency,MCC-13,inactive
same,Potency,MCC-26,inactive
CC(=O)O[C@H]1C(=O)[C@@]2(C)C([C@H](OC(=O)c3ccccc3)[C@]3(O)C[C@H](OC(=O)[C@H](O)[C@@H](NC(=O)c4ccccc4)c4ccccc4)C(C)=C1C3(C)C)[C@]1(OC(C)=O)CO[C@@H]1C[C@@H]2O (stereo partly drawn),Potency,HEK293,0.0057 µM (active)
same,max response,HEK293,-90.8%
same,Potency,KB-3-1,1 nM (active) and 7.2 nM (active)
same,Potency,NIH3T3,5.9 nM (active) and 36 nM (active)
same,Potency,MCC-26,0.0037 µM (active)
CCCCCCCCOc1ccccc1C(=O)Nc1ccc(C(=O)OCC[N+](C)(CC)CC)cc1,Potency,W2,6.75 µM (active)
same,max response,CRL-7250,-18.9% and -13.2%
same,max response,HaCat [2],-9.66%
same,max response,KB-3-1,3.44%
same,max response,NIH3T3,-11.9% and 2.27%
same,Potency,MCC-13,inactive
O=C1c2c(O)cc(O)cc2OC(c2ccc(O)c(O)c2)C1O (stereo not drawn),max response,CRL-7250,-1.4%
same,max response,HEK293,-0.947%
same,max response,HaCat [2],2.31%
same,max response,NIH3T3,-9.07%
same,Potency,MCC-13,inactive
same,Potency,MCC-26,inactive
Nc1nc(N)c(N=O)c(OCC2CCCCC2)n1,Potency,CRL-7250,14.8 µM (active)
same,max response,HaCat [2],-17.6%
same,Potency,NIH3T3,16600 nM (active)
same,Potency,MCC-26,inactive
O=Nc1c(-c2c(O)[nH]c3cc(Br)ccc23)[nH]c2ccccc12,Potency,HEK293,14.8 µM (active)
same,Potency,HaCat [2],11.8 µM (active)
same,Potency,KB-3-1,13.2 µM (active)
same,Potency,MCC-13,18.7 µM (active)
same,Potency,MCC-26,16.6 µM (active)
CN1C(C(=O)Nc2ccccn2)=C(O)c2sccc2S1(=O)=O,Potency,W2,inactive
O=C(O)c1cc(=O)c2c(OCC(O)COc3cccc4oc(C(=O)O)cc(=O)c34)cccc2o1,Potency,W2,inactive
C=CCc1cc(OC)c(O)c(C(=O)NCCO)c1,Potency,W2,inactive
same,max response,HEK293,-0.342%
same,max response,HaCat [2],-2.64%
same,outcome,HaCat [2],inactive
same,max response,KB-3-1,8.32% and 9.16%
same,max response,NIH3T3,-1.28% and -4.54%
same,outcome,HACAT [1]; [3],inactive
same,Potency,MCC-13,inactive
same,Potency,MCC-26,inactive
CN(C)C(=O)[C@H](O)[C@H](Cc1ccccc1)NC(=O)c1cc2cc(Cl)ccc2[nH]1,outcome,CRL-7250,inactive
same,max response,HaCat [2],-6.71%
same,outcome,HaCat [2],inactive
same,max response,NIH3T3,-4.58%
same,outcome,NIH3T3,inactive
same,outcome,HACAT [1]; [3],inactive
same,Potency,MCC-13,inactive
NCCCCNCCCN,max response,CRL-7250,-45.5%
same,outcome,HaCat [2],inactive
same,outcome,HACAT [1]; [3],inactive
same,Potency,MCC-13,inactive
O=C(O)c1cccc(-c2noc(-c3ccccc3F)n2)c1,Potency,W2,inactive
same,outcome,CRL-7250,inactive
same,max response,HaCat [2],-27.5% and -24.9%
same,outcome,HaCat [2],inactive
same,max response,KB-3-1,-19.9% and 8.42%
same,max response,NIH3T3,-7.81%
same,outcome,HACAT [1]; [3],inactive
same,Potency,MCC-13,inactive
same,Potency,MCC-26,inactive
CC(C)c1nc(CN(C)C(=O)N[C@H](C(=O)N[C@@H](Cc2ccccc2)C[C@H](O)[C@H](Cc2ccccc2)NC(=O)OCc2cncs2)C(C)C)cs1,max response,CRL-7250,-16.9% and 0.649% and -2.4%
same,max response,HaCat [2],-41.4% and 3.85%
same,outcome,HaCat [2],inactive
same,max response,NIH3T3,-19.1% and 3.76%
same,outcome,NIH3T3,inactive
same,outcome,HACAT [1]; [3],inactive
same,Potency,MCC-13,inactive
same,Potency,MCC-26,inactive
Nc1nc(Cl)nc2c1ncn2[C@H]1C[C@H](O)[C@@H](CO)O1,Potency,HEK293,2.35 µM (active)
same,Potency,HaCat [2],1.32 µM (active)
same,Potency,NIH3T3,935 nM (active)
CCc1nc(N)nc(N)c1-c1ccc(Cl)cc1,max response,CRL-7250,-18.3%
same,Potency,HEK293,6.68 µM (active) and 18.7 µM (active)
same,max response,HaCat [2],3.72%
same,Potency,NIH3T3,8.41 µM (active) and 9.35 µM (active)
same,Potency,MCC-26,inactive
O=c1cc(N2CCOCC2)oc2c(-c3ccccc3)cccc12,Potency,MCC-13,inactive
same,Potency,MCC-26,inactive
C[C@H](Cc1ccc(O)c(O)c1)[C@@H](C)Cc1ccc(O)c(O)c1,outcome,HaCat [2],inactive
same,max response,KB-3-1,-9.31% and -6.61%
same,max response,NIH3T3,-21.7%
same,outcome,HACAT [1]; [3],inactive
same,Potency,MCC-13,inactive
same,Potency,MCC-26,inactive
C[Se]CCC(N)C(=O)O (stereo not drawn),max response,CRL-7250,-3.1%
same,max response,HEK293,-11.1%
same,max response,HaCat [2],-19.1%
same,outcome,NIH3T3,inactive
same,Potency,MCC-13,inactive
same,Potency,MCC-26,inactive
N=C(N)c1ccc2cc(OC(=O)c3ccc(N=C(N)N)cc3)ccc2c1,Potency,W2,6.75 µM (active)
same,max response,CRL-7250,-0.158% and -1.28%
same,max response,HEK293,-23.8% and 0.182%
same,max response,HaCat [2],-5.52% and -24.6%
same,max response,NIH3T3,-7.31% and -12.8%
same,Potency,MCC-13,inactive
Cc1cccc(C#Cc2ccccc2)n1,max response,HaCat [2],-25.8%
same,max response,KB-3-1,9.05%
same,max response,NIH3T3,-0.211%
same,Potency,MCC-13,inactive
same,Potency,MCC-26,inactive
O=C1c2ccccc2-c2n[nH]c3cccc1c23,max response,KB-3-1,-0.484%
same,Potency,MCC-13,inactive
O=C1CCc2ccc(OCCCCN3CCN(c4cccc(Cl)c4Cl)CC3)cc2N1,Potency,W2,9.53 µM (active)
same,Potency,HEK293,16.8 µM (active)
same,outcome,HaCat [2],inactive
same,max response,KB-3-1,-20.7%
same,max response,NIH3T3,-18.1%
same,outcome,HACAT [1]; [3],inactive
same,Potency,MCC-13,inactive
CCN(CC)CCOc1ccc(Nc2ncc3cc(-c4c(Cl)cccc4Cl)c(=O)n(C)c3n2)cc1,Potency,CRL-7250,0.0166 µM (active)
same,Potency,HEK293,0.209 µM (active)
same,Potency,HaCat [2],0.264 µM (active)
same,Potency,NIH3T3,74.3 nM (active)
same,Potency,MCC-13,2.64 µM (active)
CCOC(=O)C1=C[C@@H](OC(CC)CC)[C@H](NC(C)=O)[C@@H](N)C1,max response,CRL-7250,0.667%
same,max response,HEK293,-4.58%
same,max response,HaCat [2],1.74%
same,outcome,NIH3T3,inactive
same,Potency,MCC-13,inactive
same,Potency,MCC-26,inactive
Cc1cc(Cl)ccc1OCCCC(=O)NO,max response,CRL-7250,-2.51%
same,max response,HaCat [2],3.7%
same,Potency,MCC-13,inactive
same,Potency,MCC-26,inactive
